Source: PMC4336329 (PLoS ONE, 2015)
Among all 310,000 compounds or so, about 14,000 (4.5%) showed an effect of 50% or more. Effects have a minus sign here. This is one part of a sample in which strong results are shown more often than they occur.
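Note: peak tail current of the secondary pulse compared with the same well before compound.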

Each compound was assayed against human ether-à-go-go-related gene (hERG) potassium channel (human, UniProt Q12809) (assay: primary screen, population patch clamp on CHO cells stably expressing hERG; higher = less effect of the substance).
Chain of human ether-à-go-go-related gene (hERG) potassium channel (Q12809 whole entry, looked up): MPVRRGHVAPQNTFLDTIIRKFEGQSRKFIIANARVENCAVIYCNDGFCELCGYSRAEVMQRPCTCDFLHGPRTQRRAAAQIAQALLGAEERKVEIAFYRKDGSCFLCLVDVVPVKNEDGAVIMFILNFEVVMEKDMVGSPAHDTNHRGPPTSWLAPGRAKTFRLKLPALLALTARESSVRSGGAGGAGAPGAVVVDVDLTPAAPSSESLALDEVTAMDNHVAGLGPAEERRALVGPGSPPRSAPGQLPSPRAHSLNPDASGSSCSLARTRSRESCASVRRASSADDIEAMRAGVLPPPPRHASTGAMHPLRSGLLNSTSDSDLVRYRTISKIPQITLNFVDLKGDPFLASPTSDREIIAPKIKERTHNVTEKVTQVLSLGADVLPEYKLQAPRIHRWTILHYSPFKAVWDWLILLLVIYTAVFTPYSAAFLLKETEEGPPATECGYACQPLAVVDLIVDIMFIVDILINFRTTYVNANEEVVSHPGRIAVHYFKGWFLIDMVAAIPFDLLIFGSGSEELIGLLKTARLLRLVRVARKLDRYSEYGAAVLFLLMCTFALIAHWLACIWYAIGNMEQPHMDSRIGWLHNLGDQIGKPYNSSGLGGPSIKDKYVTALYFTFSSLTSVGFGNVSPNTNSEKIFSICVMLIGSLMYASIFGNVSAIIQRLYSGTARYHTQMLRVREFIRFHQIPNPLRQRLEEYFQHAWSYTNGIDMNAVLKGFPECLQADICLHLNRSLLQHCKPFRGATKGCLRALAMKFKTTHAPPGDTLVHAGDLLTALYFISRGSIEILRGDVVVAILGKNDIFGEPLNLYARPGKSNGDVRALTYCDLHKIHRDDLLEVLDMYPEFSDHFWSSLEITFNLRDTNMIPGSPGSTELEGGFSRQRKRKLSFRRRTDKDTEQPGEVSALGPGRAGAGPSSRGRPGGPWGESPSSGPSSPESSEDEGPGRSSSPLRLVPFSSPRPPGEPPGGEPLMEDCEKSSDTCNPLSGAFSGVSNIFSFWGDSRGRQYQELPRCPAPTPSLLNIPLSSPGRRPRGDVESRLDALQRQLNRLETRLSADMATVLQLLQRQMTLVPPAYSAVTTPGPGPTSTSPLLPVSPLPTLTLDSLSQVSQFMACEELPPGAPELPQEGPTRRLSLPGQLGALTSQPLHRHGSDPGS
With `COCCSc1ccccc1C(=O)Nc1ccccc1C(C)C` the “hERG current change (%, negative = inhibition) at 10uM” value was 3.89%. For `Cc1cc(C)nc(SCc2nnc(SCc3ccc([N+](=O)[O-])cc3)n2Cc2ccco2)n1`, the “hERG current change (%, negative = inhibition) at 10uM” value was -80.6%. In the case of `FC(F)(F)c1ccc(-c2csc(-c3ccno3)n2)cc1`, the “hERG current change (%, negative = inhibition) at 10uM” value is reported as 1.72%. For `COc1ccc(-c2csc(N3CCN(c4cc5c(cc4Cl)nc(-c4ccncc4)n5CCOCCO)CC3)n2)cc1`, the “hERG current change (%, negative = inhibition) at 10uM” value was 12.6%. `CN1CCN(c2ccc(NC(=O)c3ccco3)cc2Cl)CC1` was tested, and the “hERG current change (%, negative = inhibition) at 10uM” value was -16.8%. With `N#Cc1cnc(SCC(=O)N2CCCC2)nc1N` the “hERG current change (%, negative = inhibition) at 10uM” value was 13.1%. With `COC(=O)c1ccc(Oc2cc(C)nc(Cl)n2)cc1` the “hERG current change (%, negative = inhibition) at 10uM” value was 13.9%. For `CCCCOC(=O)C(C#N)c1nc2ccccc2nc1N1CCOCC1` (stereo not drawn), the “hERG current change (%, negative = inhibition) at 10uM” value was -12.8%. For `CC1(OC(=O)C2CCCC2)C(=O)C=C2C=C(c3ccsc3)N(CC3CC3)C=C2C1=O` (stereo not drawn), the “hERG current change (%, negative = inhibition) at 10uM” value was -11.8%. In the case of `CCC(C)(C)n1nnnc1C(C(C)C)N(Cc1cccnc1)Cc1ccco1` (stereo not drawn), the “hERG current change (%, negative = inhibition) at 10uM” value is reported as -2.92%. `Cc1ccccc1Cn1cc(S(=O)(=O)CC(=O)N2CCCCC2)c2ccccc21` was tested, and the “hERG current change (%, negative = inhibition) at 10uM” value was 7.27%. In the case of `N/C(=N\OC(=O)c1ccc(F)cc1)c1ccc(Br)cc1`, the “hERG current change (%, negative = inhibition) at 10uM” value is reported as 15.4%. With `COc1cccc(NC(=S)N(CCCN2CCCC2)Cc2ccco2)c1` the “hERG current change (%, negative = inhibition) at 10uM” value was -46.3%. For `CCN1CCN(CCCOc2ccc(-c3ccccc3)cc2)CC1`, the “hERG current change (%, negative = inhibition) at 10uM” value was -71.9%. In the case of `COc1cc(CN2CCC(N3CCC(C(=O)N4CCCC4)CC3)CC2)cc2c1OCO2`, the “hERG current change (%, negative = inhibition) at 10uM” value is reported as -17.6%. In the case of `O=C(CN1CCC(c2nc3ccccc3s2)CC1)NCc1cccs1`, the “hERG current change (%, negative = inhibition) at 10uM” value is reported as -37.2%. In the case of `CC(C)CC(=O)N1CCN(Cc2ccccc2[N+](=O)[O-])CC1.O=C(O)C(=O)O`, the “hERG current change (%, negative = inhibition) at 10uM” value is reported as -7.35%. In the case of `COc1ccc(NC(=O)CN2CCC(C)CC2)cc1`, the “hERG current change (%, negative = inhibition) at 10uM” value is reported as -4.51%. `O=S(=O)(Nc1c(F)cccc1F)c1ccc2c(c1)OCCO2` was tested, and the “hERG current change (%, negative = inhibition) at 10uM” value was 9.82%. With `CCOc1ccc(N2C(=O)CC(N3CCN(c4ccc(Cl)cc4)CC3)C2=O)cc1` (stereo not drawn) the “hERG current change (%, negative = inhibition) at 10uM” value was 18.5%. For `COc1ccc2sc3ccccc3c(=O)c2c1`, the “hERG current change (%, negative = inhibition) at 10uM” value was -10.1%. With `COc1ccc(N2CCN(C(=O)c3ccc(Cl)c(S(=O)(=O)N4CCCC4)c3)CC2)cc1` the “hERG current change (%, negative = inhibition) at 10uM” value was -31.6%. For `Cc1sc2ncnc(N[C@@H](CCC(=O)O)C(=O)O)c2c1C`, the “hERG current change (%, negative = inhibition) at 10uM” value was 10.1%. With `O=C1CC2(CCN(C(=O)COc3ccccc3F)CC2)Oc2ccccc21` the “hERG current change (%, negative = inhibition) at 10uM” value was -49.1%. For `Cc1nonc1OCCNc1ccc([N+](=O)[O-])cc1`, the “hERG current change (%, negative = inhibition) at 10uM” value was -40.7%. With `CC1CCC(C(C)C)C(OC(=O)COC(=O)c2ccc(=O)[nH]c2)C1` (stereo not drawn) the “hERG current change (%, negative = inhibition) at 10uM” value was -8.28%. With `CC(NC(=O)c1cccc(S(=O)(=O)N2CCCCCC2)c1)c1ccccc1` (stereo not drawn) the “hERG current change (%, negative = inhibition) at 10uM” value was -58.2%. In the case of `CC1(C(=O)N2CCC(CC3CC(c4cccc(Br)c4)=NO3)(C(=O)NCC3CCCCC3)CC2)CC1` (stereo not drawn), the “hERG current change (%, negative = inhibition) at 10uM” value is reported as -20.1%. With `Cc1ccc(/C=N/NC(=O)COc2ccccc2-c2ccccc2)cc1` the “hERG current change (%, negative = inhibition) at 10uM” value was -3.49%. In the case of `COc1ccc(C(CC(=O)O)NC(=O)COc2ccc(C)cc2)cc1OC` (stereo not drawn), the “hERG current change (%, negative = inhibition) at 10uM” value is reported as 15.2%. With `OCCC1CN(Cc2ccccc2-c2ccco2)CCN1Cc1ccccc1` (stereo not drawn) the “hERG current change (%, negative = inhibition) at 10uM” value was -35.7%. For `Cc1ccc(NC(=O)Nc2nnc(Cc3ccc(F)cc3)s2)cc1`, the “hERG current change (%, negative = inhibition) at 10uM” value was 14%. For `CC(C)(C)c1ccc(C(=O)NCCC(=O)N2CCCC2)cc1`, the “hERG current change (%, negative = inhibition) at 10uM” value was 16.4%. `O=C(CCS(=O)(=O)c1ccccc1)N1CCN(c2ccc(F)cc2)CC1` was tested, and the “hERG current change (%, negative = inhibition) at 10uM” value was -35.9%. In the case of `CCOC(=O)C1=NNC2C(=O)N(CC)C(=O)C12` (stereo not drawn), the “hERG current change (%, negative = inhibition) at 10uM” value is reported as 9.23%. With `CC1(C)CC(C(=O)NCCC(c2ccccc2)c2ccco2)CCO1` (stereo not drawn) the “hERG current change (%, negative = inhibition) at 10uM” value was -9.31%. In the case of `Cc1ccc2[nH]c(=O)c(CN(Cc3ccccc3)C(=S)NCCCN(C)C)cc2c1`, the “hERG current change (%, negative = inhibition) at 10uM” value is reported as -24.9%. In the case of `Cc1ccc(CNC(=O)[C@@H](NC(=O)Cc2ccccc2)C(C)C)cc1`, the “hERG current change (%, negative = inhibition) at 10uM” value is reported as 6.89%. `CCN(CCN1CCCC1)C(=O)C1CCC(=O)N(CCCN2CCOCC2)C1` (stereo not drawn) was tested, and the “hERG current change (%, negative = inhibition) at 10uM” value was 12.8%. In the case of `O=c1[nH]c(=S)n(-c2ccccc2)c(O)c1/C=N/N1CCOCC1`, the “hERG current change (%, negative = inhibition) at 10uM” value is reported as -2.11%. In the case of `CCCNS(=O)(=O)c1ccc(OCC(=O)NCc2ccc3c(c2)OCO3)cc1`, the “hERG current change (%, negative = inhibition) at 10uM” value is reported as -23.8%. With `COc1ccccc1NC(=O)CN1CCN(Cc2ccccc2)CC1` the “hERG current change (%, negative = inhibition) at 10uM” value was -67.6%. In the case of `CCOC(=O)C1(Cc2ccc(Cl)cc2)CCN(C(C)Cc2ccc(O)c(OC)c2)CC1` (stereo not drawn), the “hERG current change (%, negative = inhibition) at 10uM” value is reported as -70.8%. `CN1CCN(c2ccc(S(=O)(=O)N3CCCCC3)cc2NC(=O)c2cccc([N+](=O)[O-])c2)CC1` was tested, and the “hERG current change (%, negative = inhibition) at 10uM” value was -65.8%. With `C=CCN1C(=O)C2(C(C(=O)c3ccc(C)o3)=C(O)C(=O)N2CCCN2CCOCC2)c2ccccc21` (stereo not drawn) the “hERG current change (%, negative = inhibition) at 10uM” value was 3.04%. For `CCN(CC)CCCNC(=O)c1cc(-c2ccc(O)cc2)on1`, the “hERG current change (%, negative = inhibition) at 10uM” value was -37.3%. For `C=CCc1cccc(/C=N/NC(=O)c2ccccc2Br)c1O`, the “hERG current change (%, negative = inhibition) at 10uM” value was -50.2%. `COc1ccc(CCC(=O)N2CCN(c3ccc([N+](=O)[O-])cc3)CC2)cc1OC` was tested, and the “hERG current change (%, negative = inhibition) at 10uM” value was -81.5%. For `COc1ccc(NC(C)=O)cc1NS(=O)(=O)c1ccc2c(c1)OCCO2`, the “hERG current change (%, negative = inhibition) at 10uM” value was 21.4%. `CCOc1ccccc1CNC(=O)C(C)n1nc(C)c2c(C)n(-c3ccccc3)nc2c1=O` (stereo not drawn) was tested, and the “hERG current change (%, negative = inhibition) at 10uM” value was -65.4%. In the case of `Cc1ccc(C(=O)Nc2nnc(Cc3ccccc3)s2)cc1`, the “hERG current change (%, negative = inhibition) at 10uM” value is reported as 9.35%. For `O=C(/C=C/c1ccc(Cl)cc1)N(Cc1ccccc1)C1CCS(=O)(=O)C1` (stereo not drawn), the “hERG current change (%, negative = inhibition) at 10uM” value was -75%. `O=C(COc1ccc(Cl)cc1)Nc1ccc2oc(=O)ccc2c1` was tested, and the “hERG current change (%, negative = inhibition) at 10uM” value was 3.7%. With `Cc1ccc(C(=O)COC(=O)c2cc(Cl)ccc2O)cc1[N+](=O)[O-]` the “hERG current change (%, negative = inhibition) at 10uM” value was 10.4%. `Cc1ccc(S(=O)(=O)NCC(=O)NCCc2c[nH]c3ccccc23)cc1C` was tested, and the “hERG current change (%, negative = inhibition) at 10uM” value was 3.3%. `CCOC(=O)c1[nH]c(C)c(C(=O)OCCOc2cccc(C)c2)c1C` was tested, and the “hERG current change (%, negative = inhibition) at 10uM” value was 5.99%. For `Cc1c(C=O)n(C)n(-c2ccccc2)c1=O`, the “hERG current change (%, negative = inhibition) at 10uM” value was 11.5%. For `COc1ccc(C(=O)NCC(=O)OCC(=O)NC(=O)c2ccc(C(C)(C)C)cc2)cc1OC`, the “hERG current change (%, negative = inhibition) at 10uM” value was -23.7%. With `CCN(CC)CCN(C(=O)c1ccc2c(c1)OCCO2)c1nc2c(Cl)cccc2s1.Cl` the “hERG current change (%, negative = inhibition) at 10uM” value was -54.7%. In the case of `Cc1cc2sc3ccccc3c(=O)c2c(C)c1O`, the “hERG current change (%, negative = inhibition) at 10uM” value is reported as 21.6%.
